Test results as given in PubChem BioAssay (EPA / NIEHS).
Activity calls are given as the source filed them. How the source made its calls: active means hit-call score of the fitted dose curve at least 0.9, where 1 is the maximum; inactive means score below 0.9.

Key:
Conditions in all cases: mRNA level, 48 h; actives raise or lower the signal
[1] = read-out: Tumor necrosis factor receptor superfamily member 6 (Homo sapiens) (UniProt P25445); test: LTEA_HepaRG_FAS: Life Technologies and Expression Analysis (LTEA) Assay for Fas cell surface death receptor (FAS) using HepaRG (AID 2283447)
In short: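 Differentiated human HepaRG cells, pre-cultured 48 h, were exposed in duplicate for 48 h to 8-point half-log concentrations (top 100 uM, 0.5% DMSO) in serum-free induction medium; FAS mRNA measured by qRT-PCR, normalized to ACTB/GAPDH/POLR2A, bidirectional fit versus DMSO.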

[2] = read-out: Fatty acid synthase (Homo sapiens) (UniProt P49327); test: LTEA_HepaRG_FASN: Life Technologies and Expression Analysis (LTEA) Assay for Fatty Acid Synthase (FASN) using HepaRG (AID 2283448)
In short: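 FASN expression changes, up or down relative to 0.5% DMSO, were measured by qRT-PCR in human HepaRG cells after 48 h treatment with chemicals at eight concentrations (half-log steps from 100 uM).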

[3] = read-out: Cyclin Dependent Kinase Inhibitor 1A (CDKN1A), CDKN1A (gene 1026); test: LTEA_HepaRG_CDKN1A: Life Technologies and Expression Analysis (LTEA) Assay for Cyclin Dependent Kinase Inhibitor 1A (CDKN1A) using HepaRG (AID 2283450)
In short: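 Expression quantified by Fluidigm qRT-PCR with ACTB, GAPDH and POLR2A normalization, fitted bidirectionally against 0.5% DMSO. Cells: HepaRG, plated 48 h then treated 48 h in serum-free induction medium, top concentration 100 uM with half-log dilutions.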

[4] = read-out: Cyclin D1 (CCND1), CCND1 (gene 595); test: LTEA_HepaRG_CCND1: Life Technologies and Expression Analysis (LTEA) Assay for Cyclin D1 (CCND1) using HepaRG (AID 2283451);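 on AC50: TaqMan qRT-PCR transcript level normalised to ACTB GAPDH and POLR2A housekeeping genes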
In short: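 Expression of CCND1 was quantified by qRT-PCR on Fluidigm arrays using ACTB, GAPDH and POLR2A as reference genes. HepaRG cultures, plated 48 h beforehand, were dosed for 48 h at up to 100 uM (half-log, 8 points) in 0.5% DMSO.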

[5] = read-out: catalase (CAT), CAT (gene 847); test: LTEA_HepaRG_CAT: Life Technologies and Expression Analysis (LTEA) Assay for catalase (CAT) using HepaRG (AID 2283452);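 on AC50: TaqMan qRT-PCR signal normalized to ACTB GAPDH and POLR2A housekeeping genes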
In short: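 Differentiated HepaRG cells in serum-free induction medium were dosed 48 h in duplicate, eight half-log concentrations from 100 uM in 0.5% DMSO. Transcript measured by TaqMan qRT-PCR, normalised to ACTB/GAPDH/POLR2A, fitted bidirectionally against DMSO.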

[6] = read-out: flavin-containing dimethylaniline monooxygenases 3 (FMO3), FMO3 (gene 2328); test: LTEA_HepaRG_FMO3: Life Technologies and Expression Analysis (LTEA) Assay for flavin-containing dimethylaniline monooxygenases 3 (FMO3) using HepaRG (AID 2283453)
In short: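 Differentiated HepaRG cells in serum-free induction medium, exposed 48 h in duplicate to 8 half-log concentrations up to 100 uM in 0.5% DMSO. FMO3 mRNA by qRT-PCR, normalized to ACTB, GAPDH, POLR2A; bidirectional fit vs DMSO.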

[7] = read-out: Cytochrome P450 (CYP1A1), CYP1A1 (gene 1543); test: LTEA_HepaRG_CYP1A1: Life Technologies and Expression Analysis (LTEA) Assay for Cytochrome P450 (CYP1A1) using HepaRG (AID 2283454)
In short: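 CYP1A1 transcript levels measured by Fluidigm qRT-PCR against three housekeeping genes, 48 h after chemical dosing of human HepaRG cells (highest concentration 100 uM, half-log steps, 0.5% DMSO vehicle). Gain or loss of signal fitted relative to DMSO.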

[8] = read-out: CFLAR gene, CFLAR (gene 8837); test: LTEA_HepaRG_CFLAR: Life Technologies and Expression Analysis (LTEA) Assay for CFLAR gene using HepaRG (AID 2283455)
In short: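 HepaRG cells were plated for 48 h, switched to serum-free induction medium, then exposed in duplicate for 48 h to 8 concentrations (top 100 uM, half-log steps, 0.5% DMSO). CFLAR mRNA was measured by qRT-PCR, normalized to ACTB, GAPDH and POLR2A.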

[9] = read-out: Cyclin D2 (CCND2), CCND2 (gene 894); test: LTEA_HepaRG_CCND2: Life Technologies and Expression Analysis (LTEA) Assay for Cyclin D2 (CCND2) using HepaRG (AID 2283449);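 further: CCND2 transcript measured by TaqMan qRT-PCR and normalised to three housekeeping genes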
In short: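 Differentiated human HepaRG cells were exposed for 48 h in serum-free induction medium to eight half-log concentrations topping at 100 uM (0.5% DMSO vehicle). CCND2 mRNA was quantified by TaqMan qRT-PCR, normalised to ACTB, GAPDH and POLR2A, and fitted bidirectionally against DMSO.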

Fatty acid synthase (Homo sapiens), sequence (P49327 whole entry, looked up): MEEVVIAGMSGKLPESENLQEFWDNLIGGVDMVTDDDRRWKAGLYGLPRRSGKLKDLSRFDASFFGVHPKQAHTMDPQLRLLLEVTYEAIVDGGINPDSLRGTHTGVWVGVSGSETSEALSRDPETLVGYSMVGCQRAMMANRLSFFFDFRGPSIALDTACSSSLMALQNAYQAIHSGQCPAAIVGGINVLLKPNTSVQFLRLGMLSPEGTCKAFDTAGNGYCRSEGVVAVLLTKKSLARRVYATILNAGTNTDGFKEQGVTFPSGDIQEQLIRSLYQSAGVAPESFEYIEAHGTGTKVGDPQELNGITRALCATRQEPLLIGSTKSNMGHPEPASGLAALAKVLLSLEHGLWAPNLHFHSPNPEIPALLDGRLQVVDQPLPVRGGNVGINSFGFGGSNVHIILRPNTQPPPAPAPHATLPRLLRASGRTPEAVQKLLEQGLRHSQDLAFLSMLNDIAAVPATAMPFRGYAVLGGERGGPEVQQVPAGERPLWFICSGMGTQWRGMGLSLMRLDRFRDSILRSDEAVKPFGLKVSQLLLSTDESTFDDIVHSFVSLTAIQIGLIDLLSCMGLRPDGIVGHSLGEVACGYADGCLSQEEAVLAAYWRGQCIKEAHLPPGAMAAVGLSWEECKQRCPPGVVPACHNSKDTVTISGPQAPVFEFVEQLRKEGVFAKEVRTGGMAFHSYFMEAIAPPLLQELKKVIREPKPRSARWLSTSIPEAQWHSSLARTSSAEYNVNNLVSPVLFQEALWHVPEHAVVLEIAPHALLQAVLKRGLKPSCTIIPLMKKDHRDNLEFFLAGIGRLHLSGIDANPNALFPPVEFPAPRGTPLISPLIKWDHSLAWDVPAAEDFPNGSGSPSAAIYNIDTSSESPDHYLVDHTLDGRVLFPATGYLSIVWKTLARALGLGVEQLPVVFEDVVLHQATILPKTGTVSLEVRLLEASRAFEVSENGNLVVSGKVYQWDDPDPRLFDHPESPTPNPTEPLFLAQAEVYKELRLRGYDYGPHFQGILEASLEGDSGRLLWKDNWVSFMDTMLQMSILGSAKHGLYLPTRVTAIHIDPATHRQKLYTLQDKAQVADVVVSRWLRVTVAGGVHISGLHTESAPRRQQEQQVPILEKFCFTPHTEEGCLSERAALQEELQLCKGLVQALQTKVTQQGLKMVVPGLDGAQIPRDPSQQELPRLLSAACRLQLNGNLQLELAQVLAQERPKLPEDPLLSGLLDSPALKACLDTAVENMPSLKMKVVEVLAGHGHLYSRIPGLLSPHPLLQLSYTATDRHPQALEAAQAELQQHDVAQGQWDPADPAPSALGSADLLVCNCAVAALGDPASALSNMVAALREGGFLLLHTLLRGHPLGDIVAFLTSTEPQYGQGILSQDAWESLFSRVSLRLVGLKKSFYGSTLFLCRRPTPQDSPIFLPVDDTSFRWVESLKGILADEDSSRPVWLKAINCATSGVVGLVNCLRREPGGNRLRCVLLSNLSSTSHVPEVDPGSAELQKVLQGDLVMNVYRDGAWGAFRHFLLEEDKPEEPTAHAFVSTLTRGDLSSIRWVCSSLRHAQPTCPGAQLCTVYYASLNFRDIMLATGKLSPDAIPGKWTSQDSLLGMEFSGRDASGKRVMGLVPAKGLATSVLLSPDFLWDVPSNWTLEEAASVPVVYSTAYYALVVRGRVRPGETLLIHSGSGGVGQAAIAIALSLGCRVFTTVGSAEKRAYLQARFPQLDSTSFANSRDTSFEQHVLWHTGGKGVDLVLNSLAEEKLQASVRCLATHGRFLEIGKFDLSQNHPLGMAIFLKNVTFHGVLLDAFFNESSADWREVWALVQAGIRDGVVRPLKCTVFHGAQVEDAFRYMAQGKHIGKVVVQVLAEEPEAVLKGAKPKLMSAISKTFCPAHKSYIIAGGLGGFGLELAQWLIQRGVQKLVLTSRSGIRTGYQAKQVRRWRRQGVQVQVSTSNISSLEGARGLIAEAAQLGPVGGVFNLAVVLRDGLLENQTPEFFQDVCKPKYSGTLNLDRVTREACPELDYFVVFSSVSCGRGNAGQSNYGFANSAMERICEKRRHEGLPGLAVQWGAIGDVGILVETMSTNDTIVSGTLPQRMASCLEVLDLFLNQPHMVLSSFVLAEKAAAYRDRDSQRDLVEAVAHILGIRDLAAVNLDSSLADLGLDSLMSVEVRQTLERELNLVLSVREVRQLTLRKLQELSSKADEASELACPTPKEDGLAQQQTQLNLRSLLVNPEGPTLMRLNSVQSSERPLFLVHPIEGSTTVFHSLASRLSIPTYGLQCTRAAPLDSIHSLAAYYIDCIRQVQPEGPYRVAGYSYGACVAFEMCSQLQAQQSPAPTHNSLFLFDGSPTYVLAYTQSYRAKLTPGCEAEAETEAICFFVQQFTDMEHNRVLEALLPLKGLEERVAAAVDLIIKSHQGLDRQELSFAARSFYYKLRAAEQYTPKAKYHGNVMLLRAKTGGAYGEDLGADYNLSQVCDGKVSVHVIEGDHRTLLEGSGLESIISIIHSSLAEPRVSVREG

## CC(C)C(=O)OCC(C)(C)C(OC(=O)C(C)C)C(C)C (centres undefined)
[1]
  outcome: inactive
[2]
  outcome: inactive
[3]
  outcome: inactive
[4]
  outcome: inactive
[5]
  outcome: inactive
[6]
  outcome: inactive
[7]
  outcome: inactive
[8]
  outcome: inactive

## Cc1ccccc1[N+](=O)[O-]
[1]
  outcome: inactive
[2]
  outcome: inactive
[3]
  outcome: inactive
[4]
  outcome: inactive
[5]
  outcome: inactive
[6]
  outcome: inactive
[7]
  outcome: inactive
[8]
  outcome: inactive

## Cc1ccccc1O
[1]
  outcome: inactive
[2]
  outcome: inactive
[9]
  outcome: inactive
[3]
  outcome: inactive
[4]
  outcome: inactive
[5]
  outcome: inactive
[6]
  outcome: inactive
[7]
  outcome: inactive
[8]
  outcome: inactive

## CC(c1ccc(O)cc1)(c1ccc(O)cc1)c1ccc(O)cc1
[1]
  AC50: 91.1 µM (active)
[2]
  AC50: 32.1 µM (active)
[3]
  AC50: 50 µM (active)
[4]
  AC50: 24.1 µM (active)
[5]
  AC50: 50 µM (active)
[6]
  AC50: 74.5 µM (active)
[7]
  AC50: 15.8 µM (active)
[8]
  AC50: 64.5 µM (active)

## C=CC(=O)NCNC(=O)C=C
[1]
  outcome: inactive
[2]
  outcome: inactive
[3]
  outcome: inactive
[4]
  outcome: inactive
[5]
  outcome: inactive
[6]
  outcome: inactive
[7]
  AC50: 25 µM (active)
[8]
  outcome: inactive

## O=C(O)C(F)(F)C(F)(F)C(F)(F)C(F)(F)C(F)(F)F
[1]
  outcome: inactive
[2]
  outcome: inactive
[9]
  outcome: inactive
[3]
  outcome: inactive
[4]
  outcome: inactive
[5]
  outcome: inactive
[6]
  AC50: 2.34 µM (active)
[7]
  AC50: 50 µM (active)
[8]
  outcome: inactive

## CCCCCCCCCc1ccc(O)cc1
[1]
  outcome: inactive
[2]
  outcome: inactive
[9]
  outcome: inactive
[3]
  outcome: inactive
[4]
  outcome: inactive
[5]
  outcome: inactive
[6]
  outcome: inactive
[7]
  AC50: 50 µM (active)
[8]
  outcome: inactive

## COS(=O)(=O)OC
[1]
  outcome: inactive
[2]
  outcome: inactive
[9]
  outcome: inactive
[3]
  outcome: inactive
[4]
  outcome: inactive
[5]
  outcome: inactive
[6]
  outcome: inactive
[7]
  AC50: 25.5 µM (active)
[8]
  outcome: inactive

## O=S(=O)(O)C(F)(F)C(F)(F)C(F)(F)C(F)(F)F
[1]
  outcome: inactive
[2]
  outcome: inactive
[9]
  outcome: inactive
[3]
  outcome: inactive
[4]
  outcome: inactive
[5]
  outcome: inactive
[6]
  outcome: inactive
[7]
  outcome: inactive
[8]
  outcome: inactive

## CN(C)c1nc(=O)n(C2CCCCC2)c(=O)n1C
[1]
  outcome: inactive
[2]
  outcome: inactive
[9]
  outcome: inactive
[3]
  outcome: inactive
[4]
  outcome: inactive
[5]
  outcome: inactive
[6]
  outcome: inactive
[7]
  AC50: 50 µM (active)
[8]
  outcome: inactive

## CO/C=C(/C(=O)OC)c1ccccc1COc1cccc(C(F)(F)F)n1
[1]
  AC50: 9.8 µM (active)
[2]
  AC50: 9 µM (active)
[3]
  AC50: 9.85 µM (active)
[4]
  AC50: 50 µM (active)
[5]
  AC50: 6.81 µM (active)
[6]
  AC50: 20.9 µM (active)
[7]
  AC50: 8.52 µM (active)
[8]
  AC50: 18.8 µM (active)

## C=CC(N)=O
[1]
  outcome: inactive
[2]
  outcome: inactive
[9]
  outcome: inactive
[3]
  outcome: inactive
[4]
  outcome: inactive
[5]
  outcome: inactive
[6]
  outcome: inactive
[7]
  outcome: inactive
[8]
  outcome: inactive

## c1ccc(-c2ccccc2)cc1
[2]
  outcome: inactive
[9]
  outcome: inactive
[3]
  outcome: inactive
[4]
  outcome: inactive
[5]
  outcome: inactive
[6]
  outcome: inactive
[7]
  outcome: inactive
[8]
  outcome: inactive

## Clc1ccc(C(Cl)(Cl)Cl)cc1
[1]
  outcome: inactive
[2]
  outcome: inactive
[9]
  outcome: inactive
[3]
  outcome: inactive
[4]
  outcome: inactive
[5]
  outcome: inactive
[6]
  outcome: inactive
[7]
  outcome: inactive
[8]
  outcome: inactive

## CC(C)(c1ccccc1)c1ccc(O)cc1
[1]
  outcome: inactive
[2]
  outcome: inactive
[3]
  outcome: inactive
[4]
  outcome: inactive
[5]
  outcome: inactive
[6]
  outcome: inactive
[7]
  outcome: inactive

## CCC(C)(c1ccc(O)cc1)c1ccc(O)cc1
[1]
  outcome: inactive
[2]
  AC50: 70.5 µM (active)
[9]
  outcome: inactive
[3]
  outcome: inactive
[4]
  outcome: inactive
[5]
  outcome: inactive
[6]
  outcome: inactive
[7]
  outcome: inactive
[8]
  AC50: 71.4 µM (active)

## O=C(O)C(F)(F)C(F)(F)C(F)(F)C(F)(F)C(F)(F)C(F)(F)C(F)(F)C(F)(F)F
[1]
  AC50: 69.2 µM (active)
[2]
  AC50: 94.2 µM (active)
[3]
  AC50: 79.9 µM (active)
[4]
  AC50: 50 µM (active)
[5]
  AC50: 85 µM (active)
[6]
  AC50: 79.7 µM (active)
[7]
  outcome: inactive
[8]
  outcome: inactive
